# From publication PMC8384837, “Expanding the binding specificity for RNA recognition by a PUF domain”
# Columns and labels:
# Assay in all cases: yeast three-hybrid, YBZ-1, SC-Leu-His + 0.5 mM 3-AT, 4 days
# Conditions in all cases: tags: N-Gal4 AD-HA kept; label: inside an RPR1-promoter hybrid RNA with tandem MS2 sites; ssRNA
# PUM1 PUF domain R5-KMW = PUM1 PUF domain R5-KMW (Homo sapiens, UniProt Q14671 828-1176, C1007K;R1008M;Q1011W)
# Procedure, shortened: (§1)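 Repeat regions from input (SC-Leu) and selection (SC-Leu-His + 0.5 mM 3-AT) plates were PCR-amplified and Illumina-sequenced after four days of growth. The cells were strain YBZ-1 with a LexA–MS2 coat fusion and a HIS3 reporter, co-expressing Pumilio-1 PUF domain libraries and matching RNA elements from a centromeric plasmid. The interaction score is the log change in variant frequency from input to selection, taken in log2 with a pseudocount of 1 for absent variants.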
# PUM1 PUF domain R5-KTV = PUM1 PUF domain R5-KTV (Homo sapiens, UniProt Q14671 828-1176, C1007K;R1008T;Q1011V)
# Procedure, shortened: as §1
# PUM1 PUF domain R5-ERL = PUM1 PUF domain R5-ERL (Homo sapiens, UniProt Q14671 828-1176, C1007E;Q1011L)
# Procedure, shortened: as §1
# PUM1 PUF domain R3-RSL = PUM1 PUF domain R3-RSL (Homo sapiens, UniProt Q14671 828-1176, C935R;R936S;Q939L)
# Procedure, shortened: as §1
# PUM1 PUF domain R3-QRG = PUM1 PUF domain R3-QRG (Homo sapiens, UniProt Q14671 828-1176, C935Q;Q939G)
# Procedure, shortened: as §1
# PUM1 PUF domain R3-RAD = PUM1 PUF domain R3-RAD (Homo sapiens, UniProt Q14671 828-1176, C935R;R936A;Q939D)
# Procedure, shortened: as §1
# PUM1 PUF domain R6-FRI = target: T1, PUM1 PUF domain R6-FRI (Homo sapiens, UniProt Q14671 828-1176, N1043F;Y1044R;Q1047I)
# T1 sequence: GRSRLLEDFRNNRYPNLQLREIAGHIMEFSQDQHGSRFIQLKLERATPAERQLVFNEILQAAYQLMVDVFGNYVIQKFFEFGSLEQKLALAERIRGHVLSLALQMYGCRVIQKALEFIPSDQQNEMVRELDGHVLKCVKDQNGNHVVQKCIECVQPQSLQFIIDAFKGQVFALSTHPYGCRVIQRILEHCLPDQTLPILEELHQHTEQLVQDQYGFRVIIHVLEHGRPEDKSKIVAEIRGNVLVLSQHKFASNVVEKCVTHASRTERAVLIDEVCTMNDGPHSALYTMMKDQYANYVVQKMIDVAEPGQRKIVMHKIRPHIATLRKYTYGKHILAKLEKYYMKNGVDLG
# Procedure, shortened: as §1
# PUM1 PUF domain R4-ALY = PUM1 PUF domain R4-ALY (Homo sapiens, UniProt Q14671 828-1176, N971A;H972L;Q975Y)
# Procedure, shortened: as §1
# PUM1 PUF domain R7-RGQ = PUM1 PUF domain R7-RGQ (Homo sapiens, UniProt Q14671 828-1176, S1079R;N1080G;E1083Q)
# Procedure, shortened: as §1
# PUM1 PUF domain R3-WFE = PUM1 PUF domain R3-WFE (Homo sapiens, UniProt Q14671 828-1176, C935W;R936F;Q939E)
# Procedure, shortened: as §1
sequence,measurement,setting,value
GGCUAGAACUAGUGGAUCCCCCGGCGCCCGGCGGCUCGAGCCCGGGUAAGUGUCAAUAGUCUGCAUGCCGCCGGGCGCCAUGCCUGCAGGUCGACUCUAGAAAACAUG,binding signal,PUM1 PUF domain R5-KMW,3.19 log2 enrichment (interaction score)
same,binding signal,PUM1 PUF domain R5-KTV,2.38 log2 enrichment (interaction score)
same,binding signal,PUM1 PUF domain R5-ERL,3.87 log2 enrichment (interaction score)
GGCUAGAACUAGUGGAUCCCCCGGCGCCCGGCGGCUCGAGCCCGGGUAAGUGUAAUUAGUCUGCAUGCCGCCGGGCGCCAUGCCUGCAGGUCGACUCUAGAAAACAUG,binding signal,PUM1 PUF domain R3-RSL,2.55 log2 enrichment (interaction score)
same,binding signal,PUM1 PUF domain R3-QRG,2.4 log2 enrichment (interaction score)
same,binding signal,PUM1 PUF domain R3-RAD,4.21 log2 enrichment (interaction score)
GGCUAGAACUAGUGGAUCCCCCGGCGCCCGGCGGCUCGAGCCCGGGUAAGUGUAAAUAGUCUGCAUGCCGCCGGGCGCCAUGCCUGCAGGUCGACUCUAGAAAACAUG,binding signal,PUM1 PUF domain R5-KMW,1.25 log2 enrichment (interaction score)
same,binding signal,PUM1 PUF domain R6-FRI,3.38 log2 enrichment (interaction score)
same,binding signal,PUM1 PUF domain R4-ALY,3.56 log2 enrichment (interaction score)
same,binding signal,PUM1 PUF domain R5-ERL,5.49 log2 enrichment (interaction score)
GGCUAGAACUAGUGGAUCCCCCGGCGCCCGGCGGCUCGAGCCCGGGUAAGUCUAAAUAGUCUGCAUGCCGCCGGGCGCCAUGCCUGCAGGUCGACUCUAGAAAACAUG,binding signal,PUM1 PUF domain R7-RGQ,4.22 log2 enrichment (interaction score)
GGCUAGAACUAGUGGAUCCCCCGGCGCCCGGCGGCUCGAGCCCGGGUAAGUGUGAAUAGUCUGCAUGCCGCCGGGCGCCAUGCCUGCAGGUCGACUCUAGAAAACAUG,binding signal,PUM1 PUF domain R5-ERL,1.92 log2 enrichment (interaction score)
GGCUAGAACUAGUGGAUCCCCCGGCGCCCGGCGGCUCGAGCCCGGGUAAGUGUAAGUAGUCUGCAUGCCGCCGGGCGCCAUGCCUGCAGGUCGACUCUAGAAAACAUG,binding signal,PUM1 PUF domain R3-WFE,3.04 log2 enrichment (interaction score)
same,binding signal,PUM1 PUF domain R3-QRG,3.07 log2 enrichment (interaction score)
